Out of some 5,500 compounds screened, about 2,000 (36%) were called active. About 18% were inconclusive and are not listed. Rule as the data show it: active = normalized growth mostly below about 0.91 (no sharp cut-off); inconclusive = no clear call, values can overlap the other calls; inactive = mostly above about 0.92. This is one part of the list.
Assay: chemical genetic growth profiling, strain panel (AID 1159580);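 also: tested at 20 µM; growth read once vehicle control cultures reached saturation at 30 °C; 1 = growth at the plate median or of vehicle wells; lower values mean less growth of the strain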
Details: S. cerevisiae deletion strains, growth OD
[1] = locus YAL040C, strain CLN3, hits give low values
[2] = locus YCL061C, strain MRC1 (second series), hits give low values
[3] = locus YDR150W, strain NUM1, hits give low values
[4] = locus YDR363W, strain ESC2, hits give low values
[5] = locus YER002W, strain NOP16, hits give low values
[6] = locus YMR307W, strain GAS1, hits give low values
[7] = locus YNL153C, strain GIM3, hits give low values
[8] = locus YNL175C, strain NOP13, hits give low values
[9] = locus YNL197C, strain WHI3, hits give low values
[10] = locus YNL224C, strain SQS1, hits give low values
[11] = locus YOR083W, strain WHI5 (second series), hits give low values
[12] = locus YGR078C, strain PAC10, hits give low values
[13] = locus YGR229C, strain SMI1, hits give low values

Measured: normalized growth

CN(C(=O)Cc1ccc(Cl)c(Cl)c1)C(CN1CCCC1)c1cccc(OCC(=O)O)c1 (stereo not given)
inactive: [1] 0.998 | [2] 0.995 | [3] 1 | [4] 0.961 | [5] 0.992 | [6] 0.989 | [7] 1.01 | [8] 0.995 | [9] 0.997 | [10] 0.99 | [11] 0.999 | locus YPL055C, strain LGE1, hits give low values 1.01

C[C@H](Cc1ccc2c(c1)OC(C(=O)O)(C(=O)O)O2)NC[C@H](O)c1cccc(Cl)c1
inactive: [1] 1.02 | [2] 1.01 | [4] 0.998 | [5] 0.992 | [12] 1.01 | [13] 1.01 | [6] 1.02 | [7] 0.967 | [8] 1 | [9] 0.987 | [10] 1 | locus YNL322C, strain KRE1, hits give low values 1 | [11] 0.985

CC(Cc1ccc(OCC(=O)O)cc1)NCC(O)c1cccc(Cl)c1 (stereo not given)
active: [3] 0.182
inactive: [1] 0.97 | [5] 1.01 | [12] 1.01 | [13] 1.02 | locus YNL128W, strain TEP1, hits give low values 1.02 | [8] 0.984 | [9] 0.979 | [10] 0.99 | [11] 0.977

— PubChem BioAssay AID1159580 (chemical genetic matrix, 2015)
